Test results: PubChem BioAssay AID559 (PCMD, 2006)
Among all 62,000 compounds or so, about 100 (0.2%) were called active. Many of the other results were omitted from the sample, so actives are more common in it than they were. A number with no mark means an inactive call. Rule as the data show it: active = inhibition above about 20%; inactive = the rest.

What follows are molecules tested against DNA-directed RNA polymerase subunit beta (Escherichia coli (strain K12)) (UniProt P0A8V2) (assay: bacterial RNA polymerase transcription inhibition – biochemical (AID 559;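 also: 0% = enzyme without compound and 100% = no enzyme blank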)). Conditions: E. coli RNA polymerase, fluorescence transcription assay; stronger effect = higher value;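 tested at 10 µM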.
Chain of DNA-directed RNA polymerase subunit beta (Escherichia coli (strain K12)) (P0A8V2 whole entry, looked up): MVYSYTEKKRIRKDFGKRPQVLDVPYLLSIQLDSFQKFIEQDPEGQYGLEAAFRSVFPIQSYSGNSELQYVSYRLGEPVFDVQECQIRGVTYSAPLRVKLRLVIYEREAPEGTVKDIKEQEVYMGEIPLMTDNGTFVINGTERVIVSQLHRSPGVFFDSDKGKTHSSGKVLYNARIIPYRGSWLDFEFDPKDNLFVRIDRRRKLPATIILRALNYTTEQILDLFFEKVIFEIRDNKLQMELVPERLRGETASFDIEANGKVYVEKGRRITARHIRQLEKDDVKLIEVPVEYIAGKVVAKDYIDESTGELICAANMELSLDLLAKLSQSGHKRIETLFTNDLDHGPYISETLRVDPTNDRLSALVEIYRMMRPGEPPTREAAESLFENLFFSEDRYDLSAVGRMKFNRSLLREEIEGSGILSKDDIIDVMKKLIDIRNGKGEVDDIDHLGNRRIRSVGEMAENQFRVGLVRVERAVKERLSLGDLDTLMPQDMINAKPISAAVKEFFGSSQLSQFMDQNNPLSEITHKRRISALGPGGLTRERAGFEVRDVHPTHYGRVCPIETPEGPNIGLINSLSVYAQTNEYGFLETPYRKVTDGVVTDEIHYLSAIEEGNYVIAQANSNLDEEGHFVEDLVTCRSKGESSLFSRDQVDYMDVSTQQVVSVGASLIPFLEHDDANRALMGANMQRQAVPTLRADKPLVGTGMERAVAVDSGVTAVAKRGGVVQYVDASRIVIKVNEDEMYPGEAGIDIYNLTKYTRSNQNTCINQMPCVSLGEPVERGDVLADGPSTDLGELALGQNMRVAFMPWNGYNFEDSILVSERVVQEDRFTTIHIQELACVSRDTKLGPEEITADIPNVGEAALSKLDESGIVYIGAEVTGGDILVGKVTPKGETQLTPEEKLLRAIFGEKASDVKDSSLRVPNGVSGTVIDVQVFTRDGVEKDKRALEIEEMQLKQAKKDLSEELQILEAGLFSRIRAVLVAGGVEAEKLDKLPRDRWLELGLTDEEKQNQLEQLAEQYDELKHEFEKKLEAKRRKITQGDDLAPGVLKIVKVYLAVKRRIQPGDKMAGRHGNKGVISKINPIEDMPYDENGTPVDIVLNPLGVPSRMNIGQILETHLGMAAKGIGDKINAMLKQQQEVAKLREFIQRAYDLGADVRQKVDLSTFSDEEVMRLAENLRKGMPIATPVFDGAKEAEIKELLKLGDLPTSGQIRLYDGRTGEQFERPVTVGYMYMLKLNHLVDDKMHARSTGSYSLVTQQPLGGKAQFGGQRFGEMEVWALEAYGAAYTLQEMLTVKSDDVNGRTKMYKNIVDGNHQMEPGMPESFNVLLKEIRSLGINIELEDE

| SMILES | inhibition |
| --- | --- |
| COCc1cc(C)nc(SCC(=O)Nc2cccc(C)c2)c1C#N | 10.2% |
| Cc1csc(NC(=O)CN2CCCCCC2)n1 | 10.6% |
| Cc1ccc(C2CC(c3cccc(Br)c3)n3nc(N)nc3N2)cc1 (stereo unspecified) | 8.67% |
| Cn1c(=O)n(C)c2cc(S(=O)(=O)N3CCCc4ccccc43)ccc21 | 0.45% |
| C=CCOC(=O)C1=C(C)OC(N)=C(C#N)C1c1ccc(F)cc1 (stereo unspecified) | 0.25% |
| CCOC(=O)N1CCN(C(=O)c2ccc3nc4cc(Cl)ccc4c(=O)n3c2)CC1 | -20.1% |
| CCCN1C(=O)C(NC(C)=O)c2cc(OC)ccc21 (stereo unspecified) | 8.13% |
| O=C(NCCc1ccccn1)c1ccc(COc2ccccc2)o1 | 5.1% |
| COCCN(CC(=O)Nc1ccccc1C)S(=O)(=O)c1ccc(S(=O)(=O)N2CCCC2)cc1 | 4.44% |
| Cc1nc2c(-c3ccccc3)c(C)[nH]n2c(=O)c1Cl | 0.3% |
| CCOc1ccc(Cn2c(SCCCCC#N)nc3c2c(=O)n(C)c(=O)n3C)cc1OCC | 1.66% |
| C=CCNc1nnc(SCC(=O)N2CCCCC2)c2ccccc12 | 5.18% |
| Cc1noc(C)c1S(=O)(=O)Nc1ccc(C(=O)O)cc1 | -2.73% |
| Cn1c(SCC(=O)Nc2cccc(O)c2)nnc1-c1ccc(S(=O)(=O)N2CCOCC2)cc1 | 0.17% |
| O=C(NCc1ccccc1)C1C(=O)N(Cc2ccccc2)C(=O)C1C1(O)CCCC1 (stereo unspecified) | -8.01% |
| CC(C)(C)c1ccc(C(=O)CSc2ncn[nH]2)cc1 | 5.03% |
| CNC(=O)C1CC(=O)N(Cc2ccc3c(c2)OCO3)C(=Nc2ccc(F)cc2)S1 (stereo unspecified) | -0.38% |
| CCNc1nc(N)nc(Oc2ccc(OCC)nn2)n1 | 16.5% |
| CCNC(=O)N1CCNC(=O)C1CC(=O)Nc1ccc(C(=O)OCC)cc1 (stereo unspecified) | 24.6% (active) |
| O=C(COC(=O)c1ccccc1C(=O)c1ccccc1)c1ccco1 | 4.61% |
| CCOc1ccc(CNC(=O)C2CC(=O)N(C3CCCC3)C2)cc1OC (stereo unspecified) | -2.47% |
| CCOc1ccc(C(C)C)cc1S(=O)(=O)n1nc(C)cc1C | 5.62% |
| Cc1ccc2c(c1)sc1ncc(NC(=O)c3ccccc3)c(=O)n12 | -11.4% |

| SMILES | inhibition |
| --- | --- |
| Cc1csc(NC(=O)NC2(C(F)(F)F)Oc3ccccc3O2)n1 | 30.9% (active) |
| O=C(CSc1ncccn1)NCCc1ccccc1 | 1.73% |
| COc1ccccc1-c1c(C)nn2c(C)c(C(C)=O)cnc12 | 1.22% |
| CCn1c(CSc2ncccn2)nnc1SCC(=O)N1c2ccccc2CC1C (stereo unspecified) | 4.54% |
| Cc1cc(C(=O)COC(=O)CCCN2C(=O)c3ccccc3C2=O)c(C)n1C | 4.5% |
| Cc1ccc(C)c(NS(=O)(=O)c2cc(Br)cnc2N)c1 | -0.25% |
| COc1ccc(CC(=O)c2ccc(O)cc2O)cc1OC | -2.96% |
| O=C(CCCOc1ccccc1)Nc1cccc(C(=O)O)c1 | 5.97% |
| Cc1cc(C)c(C(=O)CN2C(=O)CCC2=O)cc1C | 1.27% |
| CCC(=O)Nc1cccc(NC(=O)c2cccnc2)c1 | 1.22% |
| Cc1cccc(C2c3c(n(C)c(=O)n(C)c3=O)N=C3c4ccccc4C(=O)C32)c1 (stereo unspecified) | 8.94% |
| O=C1CCC(Cc2ccccc2)N1 (stereo unspecified) | 6.1% |
| CCCOc1ccccc1-c1nc(SCCC(=O)O)n[nH]1 | 4.03% |
| COc1ccc(Cl)cc1S(=O)(=O)Nc1cccc(C(=O)O)c1 | 4.26% |
| Cn1c(=O)c2c(nc(N3CCCCCC3)n2CC(=O)c2ccc(Br)cc2)n(C)c1=O | 6.56% |
| CCOc1ccccc1Nc1nnc(SCc2ccc(C(=O)OC)o2)s1 | 3.87% |
| CN1CCc2c(sc3c2c(NCc2ccco2)nc2nnnn23)C1 | -5.9% |
| COC(=O)CCSc1nccn1Cc1ccccc1 | 2.17% |
| COc1ccc(-c2nc(CS(=O)CC(=O)NCc3cccnc3)c(C)o2)cc1OC (stereo unspecified) | -0.41% |
| Cc1ccc(Cn2c(NC(=O)c3ccco3)nc3ccccc32)cc1 | 3.14% |
| CC(C)C(c1nnnn1Cc1ccccc1)N1CCC(C(N)=O)CC1 (stereo unspecified) | 9.07% |
| CC1(c2ccccc2Cl)NC(=O)N(CC(=O)NC(=O)NCc2ccco2)C1=O (stereo unspecified) | 3.56% |
| COCCOC(=O)C1=C(C)NC(=O)NC1c1ccc(Cl)cc1 (stereo unspecified) | 7.31% |

| SMILES | inhibition |
| --- | --- |
| COCCCN(C(=O)Cn1ncc2c(=O)oc3ccc(C)cc3c21)C(C)c1ccncc1 (stereo unspecified) | 5.04% |
| O=C(NCC1CCCO1)C(C(=O)c1ccccc1)n1cc(Cl)ccc1=O (stereo unspecified) | -2.02% |
| COc1ccc(CNC(=O)c2c(C)cc(=O)oc2C)cc1OC | 8.6% |
| COc1ccccc1C1/C(=C(/O)c2ccc(C)cc2)C(=O)C(=O)N1Cc1ccco1 (stereo unspecified) | 10.3% |
| O=C(c1cccs1)N(C(=O)c1cccs1)c1ccccn1 | 4.36% |
| COc1ccc(OCC(=O)OCC(=O)Nc2ccc(S(=O)(=O)N3CCCCC3)cc2)cc1 | 6.57% |
| O=C(NC1CCCCC1)n1c(=O)oc2cc(S(=O)(=O)N3CCCCC3)ccc21 | 5.56% |
| COC(=O)c1c(NC(=O)CCN2CCOCC2)sc2c1CCCC2 | 7.91% |
| O=C(c1ccc2c(c1)N(Cc1ccc(F)cc1)C(=O)CS2)N1CCOCC1 | -0.9% |
| C=CCOc1ccc(C2/C(=C(\O)c3c(C)[nH]c(C(=O)OC)c3C)C(=O)C(=O)N2CCN(C)C)cc1 (stereo unspecified) | -5.38% |
| Cc1ccc(O)c(NC(=O)COc2cc(C)ccc2C)c1 | 4.28% |
| CCC12CN3CC(CC)(CN(C1)C31C(=O)N(C)c3ccc(C)cc31)C2=O (stereo unspecified) | 9.74% |
| CSc1nc2ccc(S(=O)(=O)N3CCc4ccccc43)cc2s1 | 0.59% |
| CCC(=O)Nc1cccc(NC(=O)CSc2nnnn2C2CCCC2)c1 | 9.82% |
| CCOC(=O)C1CCCN(C(=O)c2sc3nc(C)nc(N4CCOCC4)c3c2C)C1 (stereo unspecified) | 6.92% |
| CCCCCCn1c(SCC(=O)c2ccccc2)nc2c1c(=O)[nH]c(=O)n2C | -4.3% |
| Cc1cc(C)nc(NC2=NCC(=O)N2c2ccc(Cl)cc2)n1 | 9.3% |
| CCc1c(C)sc(NC(=O)c2ccc(Br)o2)c1C(=O)OC | 3.85% |
| Cc1ccccc1-n1c(SCC(=O)NCc2cccs2)nnc1-c1ccncc1 | -3.22% |
| COc1ccc(CN2CN(C(C)C)CSC2=S)cc1 | 0.75% |
| COc1ccc(OC)c(NC(=O)CC(Cc2ccccc2OC)C(=O)O)c1 (stereo unspecified) | 4.42% |
| Cc1ccc(CC2CC(=O)N(c3ccc4c(c3)OCCO4)C2=O)cc1 (stereo unspecified) | 7.6% |
| C[C@H](NC(=O)OC(C)(C)C)c1nnc(SCC(N)=O)o1 | -0.35% |

| SMILES | inhibition |
| --- | --- |
| Cc1nnc(NC(=O)CSc2nccn2-c2cccc(C)c2C)s1 | 8.46% |
| O=S(=O)(c1ccc(OCC(O)CN2CCN(c3ccccc3Cl)CC2)cc1)N1CCOCC1 (stereo unspecified) | 1.46% |
| CC(=O)Oc1cccc(N2C(=O)C3CC=C(Cl)CC3C2=O)c1 (stereo unspecified) | 9.02% |
| O=C(CCS(=O)(=O)Cc1ccccc1F)NCCCN1CCCCC1 | 2.74% |
| Cn1c(=O)[nH]c(=O)c2c1nc(N1CCN(CCO)CC1)n2CCSc1nc2ccccc2s1 | 7.67% |
| O=C(CSc1nc2[nH]ncc2c(=O)n1-c1ccccc1)N1CCCc2ccccc21 | -2.19% |
| CCOC(=O)c1ccc(NC(=O)CSc2ncccn2)cc1 | 18.1% |
| CC1=C(C)CC2C(=O)N(c3cccc4ccccc34)C(=O)C2C1 (stereo unspecified) | 5.39% |
| CCOc1ccc(NS(=O)(=O)c2ccc(OCC(=O)NCCCOC)cc2)cc1 | 0.48% |
| O=C(N1CCOCC1)N1CCOCC1 | 0.65% |
| CCCOc1ccc(NC(=O)C2CCCNC2=O)cc1 (stereo unspecified) | 2.77% |
| Cc1nc(NC(CC(C)C)C(=O)O)c2nc(C)oc2n1 (stereo unspecified) | -1.28% |
| COCCNC(=O)CN1C(=O)CSc2ncccc21 | 2.28% |
| C=CCNC(=O)C1CC=CCC1C(=O)O (stereo unspecified) | -0.09% |
| CC(C)c1nc(-c2ccccn2)no1 | 4.3% |
| CCOC(=O)c1c(CN2CCOCC2)n(-c2ccccc2)c2ccc(O)cc12 | 9.89% |
| Cc1cc2c(=O)n(C)c(SCC(=O)c3cc4ccccc4o3)nc2s1 | 20.9% (active) |
| NC(CSC12CC3CC(CC(C3)C1)C2)C(=O)O (stereo unspecified) | 4.34% |
| CCC1CCCCN1CCNC(=O)c1[nH]c(C)c(C(C)=O)c1C (stereo unspecified) | 3.39% |
| CC(c1ccccc1)n1c(NCCCn2ccnc2)nc2c1c(=O)[nH]c(=O)n2C (stereo unspecified) | 6.37% |
| O=S(=O)(O)c1nc2ccccc2n1Cc1ccc(Cl)cc1Cl | 4.09% |
| O=C(O)C1CC=CCC1C(=O)NCCc1ccccc1 (stereo unspecified) | -1.18% |
| CCOC(=O)c1ccc(-c2ccc(C(=O)Nc3cccnc3)o2)cc1 | 14.4% |

| SMILES | inhibition |
| --- | --- |
| Cc1noc(NS(=O)(=O)c2ccc(NC(=O)C34CCC(CC3)C4)cc2)c1C | 3.43% |
| CCOC(=O)C1C(=O)C=C(c2ccc(OC)cc2)CC1c1ccco1 (stereo unspecified) | 0.68% |
| O=C(Nc1ccccc1N1CCCCC1)c1ccc2nccnc2c1 | 5.19% |
| c1cnn(-c2cc(N3CCOCC3)ncn2)c1 | -13.1% |
| COC(=O)[C@H](Cc1ccccc1)NC(=O)Nc1ccc(S(N)(=O)=O)cc1 | 10.2% |
| COC(=O)c1ccc(NC(=O)CSc2nnc(CNc3ccc(OC)cc3)n2C)cc1 | 1.56% |
| Cc1ccc(NC(=O)c2cc(-c3ccc(C)o3)nc3ccccc23)nc1 | 2.57% |
| COc1ccc(OC)c(C2N(c3ccccn3)C(=O)C3CCCN32)c1 (stereo unspecified) | 5.57% |
| Nc1nonc1-c1nc2ccccc2n1Cc1ccc(F)cc1 | 1.54% |
| COc1cccc2sc(Nc3nc(C)c(C(C)=O)s3)nc12 | -0.4% |
| CC(C)N(C(=O)Cn1c(SCC(=O)N2CCN(c3ccccc3)CC2)nc2ccccc21)C(C)C | 5.85% |
| CC(C)Cc1cc(C(=O)NCCc2ccccc2)no1 | -0.72% |
| COc1ccc(Br)cc1/C=N/n1c(C)nnc1C | 11.2% |
| CCOC(=O)CC1C(=O)NCCN1C(=O)COc1ccc(Br)cc1C (stereo unspecified) | 4.26% |
| Cc1c(NC(=O)Nc2ccccc2Cl)sc(=S)n1C | 4.97% |
| CC(C)[C@H](NC(=O)Nc1ccc(S(N)(=O)=O)cc1)C(=O)O | 3.2% |
| COCCN(C(=O)CCC(=O)Nc1ccccn1)C(C(=O)NCCC(C)C)c1ccc(OC)cc1 (stereo unspecified) | 9.79% |
| Cn1c2c(c(=O)n(C)c1=O)C1c3ccccc3OCC1C(C)(C)O2 (stereo unspecified) | 11.7% |
| Cc1ccc(NC(=O)NCC(c2cccnc2)N2CCOCC2)cc1 (stereo unspecified) | 6.82% |
